Compounds without any hit were thinned out: in the full panel of roughly 79,000, 15% have a hit. Unmarked numbers belong to inactive results. Active and inactive are the calls of the source. No stated cut-off is given here; in the data, active means growth inhibition above about 70%; inactive means the rest.
Assay: NCI Yeast Anticancer Drug Screen. Data for the sgs1 mgt1 strain (AID 161);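 further: 0% = growth of cultures given vehicle only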
Conditions: S. cerevisiae sgs1 mgt1 strain, at 50.0 µM, active compounds read high
Method: Growth inhibition of yeast strains with defined genetic alterations is measured as a screen for potential anti-cancer activity. Selected strains with alterations in DNA damage repair or cell cycle control were exposed to compounds and growth inhibition was measured relative to vehicle treated controls. The strain used in this assay is sgs1 mgt1

**Q.** For `CC([NH-])C(=O)O.[Cl][Pt][Cl]` (stereo not given), which growth inhibition is on record?
**A.** -24.9%

**Q.** For `NCCN.O=C([O-])[O-].O=C([O-])[O-].[Co+3].[K+]`, which growth inhibition is on record?
**A.** 5.2%

**Q.** Which growth inhibition does the source give for `NS(=O)(=O)CC1CC[CH-]CC1.[Cl-].[Cl-].[Cl-].[Cl-].[Cl-].[Sb+5].c1ccncc1` here?
**A.** -10%

**Q.** With `CC(=O)OC1CCC2(C)C(CC(=O)C3C2CCC2(C)C(OC(C)=O)CCC32)C1` (stereo not given) as the compound, how does the growth inhibition read?
**A.** 1.5%

**Q.** For `c1ccc2sc(SNC3CCCCC3)nc2c1`, which growth inhibition is on record?
**A.** -60.1%

**Q.** Which growth inhibition does the source give for `CC(C)(Br)[N+](=O)[O-]` here?
**A.** 4.45%

**Q.** For `N/C(=N\NC(=O)c1ccc([N+](=O)[O-])cc1)N[N+](=O)[O-]`, which growth inhibition is on record?
**A.** -3.65%

**Q.** Which growth inhibition does the source give for `O=[N+]([O-])c1ccc(Cl)c(OCCCOc2ccc(S(=O)(=O)F)cc2)c1` here?
**A.** 8.05%

**Q.** Which growth inhibition does the source give for `O=NNc1ncc([N+](=O)[O-])cn1` here?
**A.** -5.9%

**Q.** Which growth inhibition does the source give for `CC(CCC#N)([N+](=O)[O-])[N+](=O)[O-]` here?
**A.** 4.35%

**Q.** Which growth inhibition does the source give for `O=C1C(=C([O-])c2ccccc2)C(=O)c2ccccc21.O=C1C(=C([O-])c2ccccc2)C(=O)c2ccccc21.[Fe+2]` here?
**A.** 14.6%

**Q.** For `O=C(O)C(Cc1cnc[nH]1)N1C(=O)c2ccccc2C1=O` (stereo not given), which growth inhibition is on record?
**A.** -1%

**Q.** With `Cn1c(=O)oc(=O)c2ccccc21` as the compound, how does the growth inhibition read?
**A.** -17.4%

**Q.** Which growth inhibition does the source give for `COc1ccc(C(O)(C(=O)OCCSC)c2ccc(OC)cc2)cc1` here?
**A.** -2.6%

**Q.** Which growth inhibition does the source give for `CN(C(=O)CCl)c1ccccc1` here?
**A.** 8.5%

**Q.** For `C[Si](C)(C)CN(N=O)C(N)=O`, which growth inhibition is on record?
**A.** -3.45%

**Q.** With `O=C(c1ccccc1)C1CN(C2CCCC2)C1c1ccccc1` (stereo not given) as the compound, how does the growth inhibition read?
**A.** -1.55%

**Q.** For `O=NN1CCCCCCC1C(=O)O` (stereo not given), which growth inhibition is on record?
**A.** -14.7%

**Q.** With `CN1C2CCC1CC(OC(=O)/C=C\c1ccccc1)C2` (stereo not given) as the compound, how does the growth inhibition read?
**A.** -5.45%

**Q.** With `CCOC(=O)/C(=C\c1ccc(Cl)cc1)[Se]c1ccccc1` as the compound, how does the growth inhibition read?
**A.** 28.9%

**Q.** With `NC(CSSCC(N)C(=O)c1ccccc1)C(=O)c1ccccc1` (stereo not given) as the compound, how does the growth inhibition read?
**A.** 9.3%

**Q.** With `O=[N+]([O-])c1ccc(N2CC2)c([N+](=O)[O-])c1` as the compound, how does the growth inhibition read?
**A.** 10.5%

**Q.** For `CCOc1ccc(/C=C/c2cc(OC)c(OC)c(OC)c2)cc1`, which growth inhibition is on record?
**A.** -23.8%

**Q.** With `FC(F)(F)[S-].FC(F)(F)[S-].[C-]#[O+].[C-]#[O+].[C-]#[O+].[C-]#[O+].[C-]#[O+].[C-]#[O+].[C-]#[O+].[C-]#[O+].[Mn].[Mn]` as the compound, how does the growth inhibition read?
**A.** 99.7% (active)

**Q.** With `c1cc2n[se]nc2cc1-c1ccc2n[se]nc2c1` as the compound, how does the growth inhibition read?
**A.** -7.85%

**Q.** For `CC(C)C1C=Cc2ccccc21` (stereo not given), which growth inhibition is on record?
**A.** 4.45%

**Q.** With `NCCCC(N)P(=O)(O)O` (stereo not given) as the compound, how does the growth inhibition read?
**A.** 2.6%

**Q.** Which growth inhibition does the source give for `CC(C)=CCC/C(C)=N\N=C(N)N` here?
**A.** -13.2%

**Q.** Which growth inhibition does the source give for `CC(C)C1NC(C(C)C)N2C(C(C)C)N12` (stereo not given) here?
**A.** -14.3%

**Q.** With `C=CCOCN1c2cc(OC)c([C@@]3(C(=O)OC)C[C@@H]4CN(CCc5c3[nH]c3ccccc53)C[C@](O)(CC)C4)cc2[C@@]23CCN4CC=C[C@@](CC)([C@@H](OC(C)=O)[C@](O)(C(=O)OC)[C@H]12)[C@H]43` as the compound, how does the growth inhibition read?
**A.** 2.35%

**Q.** With `CCCCCCCCCNP(=O)(OCc1ccccc1)N(CCCl)CCCl` (stereo not given) as the compound, how does the growth inhibition read?
**A.** 40.2%

**Q.** For `CCOP(=O)(OCC)Oc1ccc(S(C)=O)cc1` (stereo not given), which growth inhibition is on record?
**A.** -1%

**Q.** With `C=CCOCC1CO1` (stereo not given) as the compound, how does the growth inhibition read?
**A.** 11.1%

**Q.** For `ClCCN(CCCl)c1ccc2c(c1)Cc1cc(Br)ccc1-2`, which growth inhibition is on record?
**A.** 40.7%

**Q.** With `CC(C)(C)N1COC2CCCCC21` (stereo not given) as the compound, how does the growth inhibition read?
**A.** 4.65%

**Q.** For `O=C1OC(Br)c2ccccc21` (stereo not given), which growth inhibition is on record?
**A.** -8%

**Q.** Which growth inhibition does the source give for `CN1CN(c2ccccc2)C2(CCN(CCC3Oc4ccccc4O3)CC2)C1=O` here?
**A.** -0.4%

**Q.** For `C=C[C](=C)[Pb]([CH2]C)([CH2]C)[CH2]C`, which growth inhibition is on record?
**A.** -10.5%

**Q.** For `CN(C)Cc1c[nH]c2ccc(F)cc12`, which growth inhibition is on record?
**A.** -15.2%

**Q.** Which growth inhibition does the source give for `C=Cn1nnc(N)n1` here?
**A.** -16.7%

— PubChem BioAssay (NCI)
